Screens: PubChem, National Center for Advancing Translational Sciences (NCATS)
TRHR ag: activates the human TRH receptor | activation, % at 2 µM | actives 0.18% (n = 360,000) | TRHR cells, calcium flux fluo-8, FDSS agonist mode; further: 0% is about no effect
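In this calcium-flux screen, cells bearing human TRHR are dye-loaded with fluo-8, baselined for 10 cycles, then exposed to library compounds; positive kinetic calcium responses during the agonist phase mark hits, with TRH as control.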
D1 agonist: activates the human D1 dopamine receptor; P21728; HEK293 T-REx D1 cells, calcium flux, agonist mode; activation, % at 2 µM; actives 1% (n = 360,000); AID 504660; further: 0% is about no effect
Target sequence (P21728 whole entry, looked up): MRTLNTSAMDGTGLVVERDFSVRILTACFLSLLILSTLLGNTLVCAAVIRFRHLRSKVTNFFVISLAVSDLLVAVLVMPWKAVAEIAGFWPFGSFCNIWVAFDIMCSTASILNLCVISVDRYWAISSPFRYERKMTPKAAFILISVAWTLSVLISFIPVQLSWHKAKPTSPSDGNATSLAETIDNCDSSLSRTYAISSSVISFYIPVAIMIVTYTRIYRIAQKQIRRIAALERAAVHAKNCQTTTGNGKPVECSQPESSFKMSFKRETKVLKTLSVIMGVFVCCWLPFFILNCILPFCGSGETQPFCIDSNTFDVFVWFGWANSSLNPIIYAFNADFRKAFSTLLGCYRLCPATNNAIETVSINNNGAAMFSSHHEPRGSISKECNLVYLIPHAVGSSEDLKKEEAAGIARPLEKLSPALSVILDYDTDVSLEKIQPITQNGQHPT
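Inducible HEK293 T-REx D1 cells, force-coupled to calcium signalling, were plated at 4000 cells/well with tetracycline and held overnight at 30 C. After no-wash calcium dye loading, compound-evoked calcium rise over 180 s flagged agonists.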
D1 antag: human D1 dopamine receptor antagonism | P21728 | HEK293 TREx D1 cells, calcium flux, dopamine EC80; stronger effect = lower value | activity change, negative = inhibition, % at 10 µM | actives 3.2% (n = 360,000) | AID 504652; in the data active means activity change below about -30%; further: on the % scale 0 is the no-effect control and ±100 the full control effect
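Inducible Hek293 Trex D1 cells (tetracycline, overnight, 30 C). Calcium dye 30–90 min RT. Antagonist mode: EC80 dopamine added after 180 s compound read.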
TRHR PAM: TRH receptor (human) allosteric enhancement. enhancement, % at 2 µM. P34981. TRHR cells, fluo-8 calcium fluorescence, EC20 TRH enhancement. actives 0.66% (n = 360,000); in the data active means enhancement above about 30%; further: 0% is about no effect
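TRHR-expressing cells loaded with fluo-8 calcium dye were read kinetically (ex 480/em 530) during compound addition, then stimulated with an EC20 of TRH (10 nM final). Enhancement of the Gq-mediated intracellular calcium response was scored.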
D1 PAM: human D1 dopamine receptor positive modulation; P21728; HEK293 TREx D1 cells, calcium flux, dopamine EC20 potentiation; potentiation, % at 10 µM; actives 0.036% (n = 360,000); AID 504651; in the data active means potentiation above about 30%; further: 0% is about no effect
Active calls of the source: *; · = no result shown; ! = a repeat was not active. A selection: hits, their analogues and other compounds. The true share with any hit is near 4.7%. Unless noted, no stated cut-off is given here; in the data, active means activation above about 30%; inactive means the rest.

SMILES	TRHR ag	D1 agonist	D1 antag	TRHR PAM	D1 PAM
COc1cccc(NC(=O)CSc2nc3ccc(NC(=O)c4ccco4)cc3s2)c1	-1	22	-16	2	-2
Cc1ccc(-c2noc(-c3ccoc3C)n2)cc1	-1	104*	-8	0	7
COc1ccc(S(=O)(=O)N(Cc2nc(-c3ccccc3)no2)C2CCCCC2)cc1	1	8	-10	-2	0
Cc1ccc2nc(-c3sc4nc(C)ccc4c3N)[nH]c2c1	0	0	-38*	11	-5
O=C(NNC(=O)c1ccncc1)Nc1cccc(C(F)(F)F)c1	0	0	-1	12	-8
COc1ccc(C2CC(c3ccccc3)=NN2c2ccc(Cl)c(C(=O)O)c2)cc1 (centres undefined)	0	8	-5	7	0
COC(=O)c1cccc(C23CC4(C2)[C@H](CN(Cc2ccc(-c5ccccc5)cc2)[C@@H]4c2ccccc2)C3c2ccc(Cl)nc2)c1 (some centres undefined)	0	2	-36*	6	-9
CC(Sc1nnc(-c2cccnc2)n1N)C(=O)NCCC1=CCCCC1 (centres undefined)	0	-3	-10	4	-4
COCCNc1nc2c(S(=O)(=O)c3ccc(C)c(C)c3)nnn2c2ccc(Cl)cc12	0	1	-64*	-15	-8
Cc1ccc(NC(=O)C2CCCN2C(=O)NC2CCCCC2)cc1 (centres undefined)	0	5	7	0	1
O=S(=O)(c1ccccc1)c1nnn2c1nc(NC1CCCCCC1)c1sccc12	0	0	-1	2	3
CCCCNS(=O)(=O)c1ccc2nc(-c3cccnc3)cc(C(=O)NCCCOC(C)C)c2c1	-1	-1	2	13	-1
O=C(CSCc1ccc(F)cc1)N1CCN(c2ccccc2F)CC1	-1	1	-58*	-1	-2
Cc1ccccc1CN1CCN(C(=O)c2ccco2)CC1	0	1	8	1	-5
O=C(Nc1ccccc1)c1cccc(S(=O)(=O)Oc2ccc([N+](=O)[O-])cc2)c1	-2	18	-30*	3	-5
Cc1cc(-c2nnc(SCC(=O)Nc3ccccc3C(F)(F)F)o2)c(C)n1-c1ccccc1	8	52*	-1	6	-4
COc1cccc(-c2cn3c(n2)sc2cc(C(=O)NCCc4ccccc4)ccc23)c1	0	-1	-18	-4	-3
C=CCC1NS(=O)(=O)OC(CCCC)C1O (centres undefined)	0	2	12	34*	4
CC(=O)OCc1c(C(F)(F)F)nn(C)c1Oc1cccc(C(F)(F)F)c1	0	18	-35*	15	-12
Cn1c(=O)oc2cc(S(=O)(=O)NC(Cc3ccccc3)C(=O)Nc3ccc(F)c(Cl)c3)ccc21 (centres undefined)	2	7	-2	-4	-2
O=S(=O)(c1ccc(Cl)cc1)N(Cc1ccccn1)Cc1ccccn1	-1	3	3	-5	-3
COc1ccc(CNC2CCN(Cc3ccccc3)CC2)cc1	2	32*	19	-3	-8
N#Cc1c(C(F)(F)F)cc(-c2ccco2)nc1SCc1ccccn1	13	31*	-24	-13	-8
COc1ccccc1C(=O)NNC(=S)Nc1ccccc1	0	5	-31*	0	-3
Cc1ccc2oc(C(=O)Nc3cccc(Cl)c3)cc(=O)c2c1	-1	0	33	12	-1
SMILES	TRHR ag	D1 agonist	D1 antag	TRHR PAM	D1 PAM
CCOC(=O)c1c(NC(=O)c2c(-c3ccccc3)noc2C)sc(C)c1-c1ccccc1	0	3	6	1	0
CCc1ccccc1NC(=O)CSc1ncc(S(=O)(=O)c2ccc(C(C)C)cc2)c(N)n1	0	5	20	-2	-3
Cn1c(SCC(=O)NC2CCCCC2)nnc1-c1cc2cc(Cl)ccc2o1	1	1	0	5	12
CC1CC(C)CN(C(=O)Cn2c(SCC(=O)N3CCc4ccccc4C3)nc3ccccc32)C1 (centres undefined)	0	1	-65*	-14	6
CN(C)CCNC(=O)c1ccc2c(c1)NC(=O)c1ccccc1S2	-1	7	14	9	0
O=C(NC1CCCC1)C(c1ccccc1F)N(C(=O)c1csnn1)c1ccccc1 (centres undefined)	1	-1	22	5	-2
O=C(NC(=S)Nc1ccc(N2CCOCC2)c(Cl)c1)c1sc2ccccc2c1Cl	0	2	-31*	4	8
O=S(=O)(Nc1ccc(Cc2ccncc2)cc1)c1ccc(Br)cc1	2	11	-73*	4	-7
CCOc1ccc(OCCCCn2cnc3ccccc3c2=O)cc1	1	1	-42*	-6	1
Cc1ccc(S(=O)(=O)N2CCOCC2)cc1NC(=O)c1cc2c(s1)CCC2	-1	0	-3	-3	-1
CC1=C(C(=O)OC2CCCCCC2)C(c2ccc(Cl)cc2Cl)CC(=O)N1 (centres undefined)	0	5	18	7	2
CCOc1ccc(CCNC(=O)c2ccc3[nH]c(C)c(C)c3c2)cc1	-1	3	-14	-4	-5
CN(CC(=O)Nc1ccc(OC(F)(F)F)cc1)C1CCCCC1	3	8	-27	-5	-3
CC(C)n1cc(CN2CCCC(CNS(=O)(=O)c3cccc4cccnc34)C2)cn1 (centres undefined)	1	1	-49*	4	-10
Cc1ccc(CNC(=O)CSCc2ccccc2)cc1	-2	3	-15	-6	-5
COc1ccc(CNC(=O)c2ccc3nc(CCc4ccccc4)oc3c2)cc1OC	0	22	-5	7	-3
COc1ccc(C(CCNCc2ccc(N(C)C)cc2)c2ccccc2OC)cc1 (centres undefined)	0	6	11	2	-10
COc1ccc(-c2cc(C(F)F)n3ncc(C(=O)Nc4cc(C)on4)c3n2)cc1	1	12	-38*	9	-3
CC(C)OC(=O)c1c2c(n3ccccc13)C(=O)c1ccccc1C2=O	75*	254*	15	2	-8
COc1ccc(N2CCN(C(=O)CSc3c4c(nc5ccc(Cl)cc35)CCCC4)CC2)cc1	-1	5	14	-10	-1
CCn1c(C)nnc1SCC(=O)Nc1cccc(Cl)c1	0	-4	-43*	2	0
Cc1nn(C)cc1CNC(=O)COc1ccc(Cl)cc1Cl	2	8	-33*	9	-6
NC1=NC(=Nc2ccc(S(=O)(=O)N3CCOCC3)cc2)c2ccccc21	0	4	-33*	-10	-3
CN(C(=O)c1ccc(OC2CCN(S(=O)(=O)N(C)C)CC2)cc1)C1CCCCC1	1	4	-1	-11	-7
N#C/C(=C\c1ccc(Sc2nc3ccccc3[nH]2)o1)c1ccccc1	0	14	-34*	-7	-7
